Screens from PubChem.
Shown are actives, neighbours in structure and some others; about 5% of the full set was active somewhere.
Vaccinia mCherry: inhibitors of vaccinia virus infection (mCherry reporter signal); Vaccinia virus mCherry reporter infection, fluorescence; Potency, µM (doses to about 36.5 µM), for the others: top-dose activity change, negative = inhibition, usual class: inhibitors; hit rate 0.63% among 310,000; calls by dose curve; tested in A549 cells; also: potency is read from the fitted curve at half-maximal effect; nearly all actives have a fitted effect of over 35% in size
TbPYK inhibitor: inhibitors of Trypanosoma brucei pyruvate kinase; Potency, µM (highest dose often 76.8 µM), for inactives: at the top dose activity, negative = inhibition, most hits filed as inhibitors; Q57TT1; hit rate 0.12% among 410,000; TbPYK enzyme, Kinase-Glo Plus ATP luminescence, 45 min; AID 624173; also: potency is read from the fitted curve at half-maximal effect; nearly all actives have a fitted effect of over 50% in size
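Luminescent Kinase-Glo Plus end-point after 45 min room-temperature reaction of T. brucei pyruvate kinase started with 130 uM ADP (final). Buffer TEA 50 mM pH 7.2 with KCl, MgCl2, BSA, Tween-20; titration-based qHTS with fitted concentration-effect curves.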
LmPK inh: blocks Leishmania mexicana pyruvate kinase activity. Q27686. purified LmPK, Kinase-Glo ATP luminescence, 1 h. Potency, µM (series often up to 57.5 µM), inactives show top-dose activity change, negative = inhibition, actives largely listed as inhibitors. hit rate 0.37% among 290,000; also: potency is read from the fitted curve at half-maximal effect
Target sequence (Q27686 whole entry, looked up): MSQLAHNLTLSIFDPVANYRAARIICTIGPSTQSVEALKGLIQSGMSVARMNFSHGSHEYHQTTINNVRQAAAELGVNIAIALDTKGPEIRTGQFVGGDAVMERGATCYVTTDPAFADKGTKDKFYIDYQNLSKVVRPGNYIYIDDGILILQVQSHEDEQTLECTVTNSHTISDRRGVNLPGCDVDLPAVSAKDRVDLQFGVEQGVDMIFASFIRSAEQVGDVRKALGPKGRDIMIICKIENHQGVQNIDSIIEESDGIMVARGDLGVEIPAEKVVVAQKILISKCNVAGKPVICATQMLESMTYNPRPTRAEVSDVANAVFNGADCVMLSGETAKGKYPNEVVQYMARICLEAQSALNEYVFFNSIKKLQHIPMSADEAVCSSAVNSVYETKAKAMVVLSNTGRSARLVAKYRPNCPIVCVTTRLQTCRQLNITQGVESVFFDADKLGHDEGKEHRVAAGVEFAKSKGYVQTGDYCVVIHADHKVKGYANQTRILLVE
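Kinase-Glo luminescence read after 1 h RT reaction of 0.1 nM LmPK with 0.5 mM PEP and 0.1 mM ADP. Activity scaled between uninhibited and enzyme-free controls.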
Vaccinia Venus: inhibitors of vaccinia virus (Venus reporter); Vaccinia virus Venus reporter expression, fluorescence; Potency, µM (doses to about 36.5 µM), inactives show at the top dose activity change, negative = inhibition, most hits filed as inhibitors; hit rate 0.46% among 330,000; AID 720580; calls by dose curve; tested in A549 cells; also: potency is read from the fitted curve at half-maximal effect; nearly all actives have a fitted effect of over 30% in size
HCMV antiviral: human cytomegalovirus inhibition; HFF cells, HCMV-luciferase reporter, 72 h; hits give low values; activity change, negative = inhibition, % at 57.5 µM; hit rate 4.5% among 410,000; AID 1259415; in the data active = activity change below about -60%; inconclusive = no clear call, values can overlap the other calls; inactive = above about -39%
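HFF cells seeded 16 h at 37C, treated with compounds, infected with luciferase-reporter HCMV at MOI 1 PFU/cell; luciferase read at 72 h post infection, normalized to buffer-only and Salinomycin controls.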
* marks the source's active call; other numbers are inactive results; i = inactive; ? = inconclusive; . = not tested or not shown; ! = not confirmed by another sample; [ ] = dose if it differs, or a comment. Unless noted, calls follow the shape of the dose curve; as a rule, active = well fitted curve in the direction sought with a large enough effect; inconclusive = small, poorly fitted or top-dose-only effect, or another doubt; inactive = no such curve, though single readings can be large; an effect the other way counts as inactive or inconclusive. % is scaled to controls: 0 for no effect and ±100 for the full control effect.

SMILES	Vaccinia mCherry	TbPYK inhibitor	LmPK inh	Vaccinia Venus	HCMV antiviral
Cc1ccc(Nc2ncccc2C(=O)O)cc1C	i	0%	3%	-14%	94
O=C(Nc1nc2c(F)cc(F)cc2s1)C1CCN(C(=O)c2ccc(F)cc2)CC1	i	-9%	.	-2%	11
Cc1ccccc1CNC(=O)c1ccc(-c2nc(CS(=O)(=O)c3ccccc3)c(C)o2)cc1	?	-4%	.	?	-25
Cc1n[nH]c(=O)n(N=Cc2cccs2)c1=O	i	-10%	.	2%	0
Cc1ccc(C(=O)NNC(=O)c2ccc3ccccc3c2)cc1	-13%	0%	.	-6%	17
CCC(=O)OC1=C(C(C)=O)N(Cc2ccccc2)S(=O)(=O)c2ccccc21	-3%	6%	.	-5%	8
Cc1sc(NCc2ccccc2)nc1-c1ccccc1	-17%	.	.	-10%	.
CC(Sc1ncc(S(=O)(=O)c2ccc(C(C)C)cc2)c(N)n1)C(=O)Nc1ccccc1 (stereo unspecified)	?	-4%	.	?	-74*
CCN(CC)CCN1CNC(=S)N(c2ccccc2OC)C1	-29%	3%	6%	-18%	-65*
COc1cccc(/C=C2/CCC(CN(C)C)C2=O)c1 (stereo unspecified)	-3%	-23%	.	-9%	-87*
CCN1CCN(Cc2ccc(NC(=O)c3ccc(C)c(NC(=O)c4cccc5[nH]ccc45)c3)cc2C(F)(F)F)CC1	-17%	5%	7%	?	-99*!
O=C(Nc1nc(-c2ccc3ccccc3c2)cs1)c1ccc(N2C(=O)CCC2=O)cc1	?	-2%	6%	?	-71*
Nc1nc(-c2ccccc2)[nH]c(=O)c1N=O	?	0%	2%	13µM*	-13
CN1CCN(S(=O)(=O)c2cccc(C(=O)Nc3sccc3C(N)=O)c2)CC1	.	-5%	.	.	47
CCSc1nnc(-c2cccc(S(=O)(=O)N(C)C)c2)n1-c1cc(OC)ccc1OC	.	5%	1%	.	20
CC1CN(CCS(=O)(=O)c2cc(Cl)ccc2Cl)CC(C)O1 (stereo unspecified)	11µM*	0%	-1%	?	?
O=[N+]([O-])c1ccc(-c2nc(=S)c3c(o2)CCCC3)cc1	i	-2%	-1%	-8%	-101*
CCOC(=O)C1CCCN(C(=O)c2ccc3c(=O)n(Cc4ccccc4OC)c(=S)[nH]c3c2)C1 (stereo unspecified)	.	-9%	-2%	.	-94*
OC(C#Cc1ccccn1)c1cccs1 (stereo unspecified)	i	3%	-15%	-8%	-62*
N#C/C(=C(/O)COC(=O)CSc1ccc2ccccc2c1)c1nc2ccccc2[nH]1	-3%	-2%	-1%	4%	-102*
CCOC(=O)C1=C[C@@H](C(C)(C)C)N(S(=O)(=O)c2ccc(C)cc2)[C@H]1c1ccc(C)cc1	2%	1%	.	-5%	-76*
O=C(C1CCN(S(=O)(=O)c2ccccc2F)CC1)N1CCc2ccccc21	.	1%	.	.	-68*
Cc1nc(N2CCC(C(N)=O)CC2)c2c(-c3cccs3)csc2n1	-20%	2%	8%	-10%	?
COc1ccc(-n2nc3c(N4CCC(C(=O)NCc5cccc(F)c5)CC4)nnc(C)c3c2C)cc1	?	2%	.	28µM*	-20
CC1=C(C(=O)OC(C)C)C(c2cccnc2)n2ncnc2N1 (stereo unspecified)	28µM*	7%	0%	28µM*	18
SMILES	Vaccinia mCherry	TbPYK inhibitor	LmPK inh	Vaccinia Venus	HCMV antiviral
CCOCCCNC(=O)/C(C#N)=C/c1ccc([N+](=O)[O-])o1	34%	0%	6%	51%	-99*
COC(=O)c1cc(Br)c(=O)n(CCN2CCCC2)c1	-13%	3%	1%	-6%	-90*
c1ccc(-c2cn(-c3ccccc3)c3[n+]2CCCS3)cc1	-9%	6%	4%	-19%	-33
Cc1csc(=O)n1CC(=O)OCC(=O)c1c(N)n(C)c(=O)n(C)c1=O	-21%	-1%	.	-1%	15
O=C(CSc1nnc(COc2ccccc2)o1)Nc1nccs1	-4%	-4%	2%	0%	-39
CCCc1cc(C(=O)Nc2c(C)nn(Cc3ccc(Cl)c(Cl)c3)c2C)no1	-24%	0%	.	-16%	-34
Cn1c(=O)c2c(nc(NCCc3ccccc3)n2CC(=O)NCCc2ccccc2)n(C)c1=O	.	-8%	-2%	-21%	75
COc1cc([N+](=O)[O-])cc(/C=C2/SC(=S)N(Cc3ccccc3)C2=O)c1O	299%	-20%	-20%	i	-88*
CC1(C)OC1(C#N)c1ccccc1 (stereo unspecified)	i	2%	.	-13%	-11
